Reference: PubChem BioAssay (NCATS)
Records with an inconclusive call do not appear. Calls of active or inactive are those of the source. Calls come from the whole dose curve; as a rule, active = well fitted curve in the direction sought with a large enough effect; inconclusive = small, poorly fitted or top-dose-only effect, or another doubt; inactive = no such curve, though single readings can be large; an effect the other way counts as inactive or inconclusive.

Tests used:
[1] = MultiTox-Fluor Cytotoxicity Assay - LYMP1-002 - Live Cells (AID 955)
How it was run: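 Human lymphoblastoid LYMP1-002 cells, 2500/well in complete medium, rested 5 hr at 37 C, then exposed to compounds for 16 hr at 37 C. Live-cell protease cleavage of GF-AFC read by fluorescence (Ex/Em 405/510) after 60 min at room temperature; AC50 from Hill fits.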

[2] = MultiTox-Fluor Cytotoxicity Assay - LYMP1-002 - Dead Cells (AID 960); note: nearly all actives have a fitted effect of over 60% in size
How it was run: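 Human lymphoblastoid cells (LYMP1-002), 2500/well in complete medium, were exposed to compounds for 16 hr at 37 C. Dead-cell protease activity was read as bis-AAF-R110 fluorescence (Ex/Em 485/520), normalized to DMSO and 15 uM tetraoctylammonium bromide; AC50 from Hill fits.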

[3] = MultiTox-Fluor Cytotoxicity Assay - LYMP1-003 - Dead Cells (AID 961); note: nearly all actives have a fitted effect of over 70% in size
How it was run: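 LYMP1-003 lymphoblastoid, 2500 cells/well, 5 hr settle then 16 hr cpd at 37 C; MultiTox-Fluor reagent 60 min RT; Ex/Em 485/520 dead-cell signal; norm. DMSO = 0%, 15 uM tetraoctylammonium bromide = 100%; Hill AC50.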

[4] = Cell Viability - LYMP1-003 - Assay at 24 hr (AID 963)
How it was run: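 Human lymphoblastoid LYMP1-003 cells (2500/well) were rested 5 hr at 37 C, then exposed to compounds in complete medium for 24 hr at 37 C. Cellular ATP was quantified by CellTiter-Glo luminescence, and AC50 values came from Hill fits of concentration-response data.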

[5] = Cell Viability - LYMP1-003 - Assay at 40 hr (AID 964); note: series mostly up to about 92 µM; nearly all actives have a fitted effect of over 60% in size
How it was run: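 Human lymphoblastoid LYMP1-003 cells, 2500/well in complete medium, rested 5 hr at 37 C, then exposed to compounds for 40 hr at 37 C. Viability read as intracellular ATP by CellTiter-Glo luminescence; AC50 from Hill fits of concentration-response data.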

[6] = Cell Viability - LYMP2-003 (AID 965);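 note: cells exposed to compounds for 24 h before reading; nearly all actives have a fitted effect of over 50% in size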
How it was run: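 Seed 2500 lymphoblastoid cells/well; incubate 5 hr, 37 C; add compounds; incubate 24 hr, 37 C; add CellTiter-Glo, 30 min RT; read luminescence. AC50 from Hill fit.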

[7] = Cell Viability - LYMP2-004 (AID 966); note: nearly all actives have a fitted effect of over 65% in size
How it was run: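 Human lymphoblastoid cells (2500/well) in complete medium were treated with compounds for 24 hr at 37 C, then intracellular ATP was measured by CellTiter-Glo luminescence. AC50 values came from Hill-equation fits of concentration-response data.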

[8] = Cell Viability - LYMP2-005 (AID 967); note: series mostly up to about 92 µM
How it was run: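 Acute cytotoxicity is scored as a concentration-dependent drop in intracellular ATP in human lymphoblastoid LYMP2-005 cells after 24 h compound treatment. ATP is quantified by luciferase luminescence, and AC50 is derived by Hill-equation modelling.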

[9] = Cell Viability - LYMP2-009 (AID 968); note: series mostly up to about 92 µM; nearly all actives have a fitted effect of over 55% in size
[10] = Cell Viability - LYMP2-013 (AID 970); note: series mostly up to about 92 µM; nearly all actives have a fitted effect of over 55% in size
How it was run: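 Human lymphoblastoid cells, 2500/well, were preincubated 5 hr at 37 C, then treated with compounds for 24 hr at 37 C in complete medium. Intracellular ATP was read by CellTiter-Glo luminescence; AC50 from Hill-equation fits of concentration-response data.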

[11] = Cell Viability - LYMP2-015 (AID 971); note: nearly all actives have a fitted effect of over 55% in size
How it was run: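 Human lymphoblastoid cells (2500/well) in complete medium were preincubated 5 hr at 37 C, then compound-treated 24 hr at 37 C. Intracellular ATP was read by CellTiter-Glo luminescence after 30 min at room temperature; AC50 came from Hill-equation concentration-response fits.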

[12] = Cell Viability - LYMP2-017 (AID 972); note: series mostly up to about 92 µM; nearly all actives have a fitted effect of over 55% in size
How it was run: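 Human lymphoblastoid cells (2500/well) were seeded in complete medium, held 5 hr at 37 C, then exposed to compounds for 24 hr at 37 C. Intracellular ATP was read by CellTiter-Glo luminescence after 30 min at room temperature, with AC50 values from Hill-equation fits.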

[13] = Cell Viability - LYMP2-019 (AID 973); note: nearly all actives have a fitted effect of over 55% in size
How it was run: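 Human lymphoblastoid cells were seeded at 2500 cells/well, preincubated 5 hr at 37 C, then exposed to compounds for 24 hr at 37 C in complete medium. Intracellular ATP was measured by CellTiter-Glo luminescence; AC50 from Hill fits.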

[14] = Cell Viability - LYMP2-021 (AID 974)
How it was run: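 Human lymphoblastoid cells (2500/well) were preincubated 5 hr at 37 C, then exposed to compounds for 24 hr at 37 C in complete medium. Intracellular ATP was read by CellTiter-Glo luminescence; AC50 came from Hill-equation fits of concentration-response data.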

[15] = Cell Viability - LYMP2-023 (AID 975)
How it was run: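 Human lymphoblastoid cells (2500/well) were preincubated 5 hr at 37 C, then exposed to compounds for 24 hr at 37 C in complete medium. Cellular ATP was read by CellTiter-Glo luminescence, and AC50 came from Hill-equation fits.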

[16] = Cell Viability - LYMP2-025 (AID 976); note: series mostly up to about 92 µM
How it was run: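 Human lymphoblastoid LYMP2-025 cells (2500/well) were pre-incubated 5 hr at 37 C, then treated with compounds for 24 hr at 37 C in complete medium. Viability was read as intracellular ATP by CellTiter-Glo luminescence; AC50 from Hill fits.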

[17] = Cell Viability - LYMP2-002 (AID 977);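 note: series mostly up to about 92 µM; compound exposure lasted 24 h at 37 °C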
How it was run: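 Human lymphoblastoid LYMP2-002 cells, 2500 per well, exposed to compounds for 24 h at 37 C in complete medium; viability read as intracellular ATP by CellTiter-Glo luminescence, AC50 from Hill fits.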

[18] = Cell Viability - LYMP2-006 (AID 978); note: series mostly up to about 92 µM; nearly all actives have a fitted effect of over 60% in size
How it was run: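 Cells are seeded at 2500 per well and rested 5 hr at 37 C. Compounds are added across a concentration series for 24 hr at 37 C, after which ATP is quantified by luciferase luminescence.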

[19] = Cell Viability - LYMP2-007 (AID 979);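 note: cells exposed to compound for 24 h before reading; nearly all actives have a fitted effect of over 60% in size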
How it was run: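 Human lymphoblastoid cells (2500/well) were plated in complete medium, incubated 5 hr at 37 C, then exposed to compounds for 24 hr at 37 C. Intracellular ATP was read by CellTiter-Glo luminescence after 30 min at room temperature; AC50 from Hill fits.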

Measured: Potency

CC(C)O
inactive: [1] | [2] | [3] | [4] | [5] | [6] | [7] | [8] | [9] | [10] | [11] | [12] | [13] | [14] | [15] | [16] | [17] | [18] | [19]

[O-][N+](=Nc1ccccc1)c1ccccc1
inactive: [1] | [2] | [3] | [4] | [5] | [7] | [8] | [9] | [10] | [11] | [12] | [13] | [14] | [15] | [16] | [17] | [18] | [19]

CC1=CC(=O)NS(=O)(=O)O1
inactive: [1] | [2] | [3] | [4] | [5] | [6] | [7] | [9] | [10] | [11] | [12] | [13] | [14] | [15] | [16] | [17] | [18] | [19]

OCl
inactive: [1] | [2] | [3] | [4] | [5] | [6] | [7] | [8] | [9] | [10] | [11] | [12] | [13] | [14] | [15] | [16] | [17] | [18] | [19]

O.O.O.O.O.O.O.O=S(=O)([O-])[O-].[Co+2]
inactive: [1] | [3] | [4] | [6] | [10] | [12] | [15] | [16] | [18]

Nc1nccs1
inactive: [1] | [2] | [3] | [4] | [5] | [6] | [7] | [8] | [9] | [10] | [11] | [12] | [13] | [14] | [15] | [16] | [17] | [18] | [19]

Oc1cccc(O)c1O
inactive: [1] | [2] | [3] | [4] | [8] | [10] | [11] | [12] | [13] | [15] | [16] | [17] | [18]

Cc1ccc(S(=O)(=O)O)cc1C
inactive: [1] | [2] | [3] | [4] | [5] | [6] | [7] | [8] | [9] | [10] | [11] | [12] | [13] | [14] | [15] | [16] | [17] | [18] | [19]

CCCCC
inactive: [1] | [2] | [3] | [4] | [5] | [6] | [7] | [8] | [9] | [10] | [11] | [12] | [13] | [14] | [15] | [16] | [17] | [18] | [19]
